In PubChem BioAssay (EPA / NIEHS):
Calls of active or inactive are those of the source. How the source made its calls: active means hit-call score of the fitted dose curve at least 0.9, where 1 is the maximum; inactive means score below 0.9.

Tests used:
[1] = read-out: Interleukin-1 alpha (IL1a), IL1A (gene 3552); test: BSK_KF3CT_IL1a: BioMAP Diversity Plus: KF3CT Assay for Interleukin-1 alpha (IL1a) Biomarker Activity (AID 2283070); details: primary human keratinocytes with fibroblasts; actives raise or lower the signal
How it was run: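 Human keratinocyte plus foreskin fibroblast primary co-culture, sampled 24 h after chemical dosing. IL-1a measured by ELISA; responses fitted bidirectionally against DMSO baseline (negative control), so gain or loss of signal both count.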

[2] = read-out: TIMP metallopeptidase inhibitor 2 (TIMP2), TIMP2 (gene 7077); test: BSK_KF3CT_TIMP2: BioMAP Diversity Plus: KF3CT Assay for TIMP metallopeptidase inhibitor 2 (TIMP2) Biomarker Activity (AID 2283071); details: primary human keratinocytes with fibroblasts; actives raise or lower the signal
How it was run: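 Human primary keratinocyte/foreskin fibroblast co-culture dosed with chemical and sampled at 24 h. TIMP-2 levels quantified by ELISA; bidirectional fitting against DMSO negative control as baseline.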

[3] = read-out: Transforming growth factor beta 1 (TGFb1), TGFB1 (gene 7040); test: BSK_KF3CT_TGFb1: BioMAP Diversity Plus: KF3CT Assay for Transforming growth factor beta 1 (TGFb1) Biomarker Activity (AID 2283072); details: primary human keratinocytes with fibroblasts; actives raise or lower the signal
How it was run: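 Human keratinocyte plus foreskin fibroblast primary co-culture, dosed with chemical for 24 h. TGF-b1 quantified by ELISA. Activity fitted bidirectionally against DMSO negative control as baseline.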

[4] = read-out: C-C motif chemokine 2 (Homo sapiens) (UniProt P13500); test: BSK_KF3CT_MCP1: BioMAP Diversity Plus: KF3CT Assay for Monocyte Chemoattractant Protein 1 (MCP1/CCL2) Biomarker Activity (AID 2283073); details: primary human keratinocytes with fibroblasts; actives raise or lower the signal
How it was run: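 Human keratinocyte–foreskin fibroblast co-culture; MCP-1 measured by ELISA 24 h after dosing. Bidirectional fit vs DMSO; cytotoxicity tracked by SRB total protein in parallel cultures.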

[5] = read-out: Matrix Metallopeptidase 9 (MMP9), MMP9 (gene 4318); test: BSK_KF3CT_MMP9: BioMAP Diversity Plus: KF3CT Assay for Matrix Metallopeptidase 9 (MMP9) Biomarker Activity (AID 2283074); details: primary human keratinocytes with fibroblasts; actives raise or lower the signal;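 on AC50: MMP9 protein level quantified by ELISA in the co-culture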
How it was run: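 Keratinocyte plus foreskin fibroblast human primary skin co-culture was dosed with chemical and MMP-9 was quantified by ELISA 24 h later. Bidirectional curve fitting used DMSO as negative control and activity baseline.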

[6] = read-out: urokinase plasminogen activator (uPA), PLAU (gene 5328); test: BSK_KF3CT_uPA: BioMAP Diversity Plus: KF3CT Assay for urokinase plasminogen activator (uPA) Biomarker Activity (AID 2283075); details: primary human keratinocytes with fibroblasts; actives raise or lower the signal
How it was run: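 Human keratinocyte plus foreskin fibroblast primary co-culture exposed to chemical for 24 h. uPA levels were quantified by ELISA, and activity was fitted bidirectionally against a DMSO negative-control baseline.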

CD40, CD40 (gene 958) [7] = test: BSK_LPS_CD40: BioMAP Diversity Plus: LPS Assay for CD40 Biomarker Activity (AID 2283076); details: primary human HUVEC with PBMC; actives raise or lower the signal
How it was run: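 HUVEC plus PBMC co-culture stimulated with LPS; CD40 quantified by ELISA 24 h after compound dosing. Fitting was bidirectional relative to DMSO. SRB staining of parallel cultures flagged overt cytotoxicity.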

[8] = read-out: E-selectin (Homo sapiens) (UniProt P16581); test: BSK_LPS_Eselectin: BioMAP Diversity Plus: LPS Assay for Eselectin Biomarker Activity (AID 2283077); details: primary human HUVEC with PBMC; actives raise or lower the signal
How it was run: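 Human umbilical vein endothelial cells co-cultured with PBMC under LPS stimulation; cell-surface E-selectin measured by ELISA 24 h after dosing. Change in either direction versus DMSO, with SRB total-protein staining in parallel cultures for cytotoxicity.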

[9] = BSK_LPS_SRB: Viability Assessment in the BioMAP Diversity Plus: LPS Assay (AID 2283079); details: primary human HUVEC with PBMC;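 further: total protein by sulforhodamine B absorbance as a cytotoxicity measure; measured one day after compound addition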
How it was run: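 Co-culture of human umbilical vein endothelial cells and PBMC, read 24 h after dosing. Total protein by 0.1% SRB staining after 10% TCA fixation, absorbance at 560 nm; bidirectional fit against DMSO.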

[10] = read-out: Interleukin-1 alpha (IL1a), IL1A (gene 3552); test: BSK_LPS_IL1a: BioMAP Diversity Plus: LPS Assay for Interleukin-1 alpha (IL1a) Biomarker Activity (AID 2283080); details: primary human HUVEC with PBMC; actives raise or lower the signal
How it was run: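 Human umbilical vein endothelial cells co-cultured with PBMC and stimulated with LPS; IL-1a measured by ELISA 24 h after dosing. Bidirectional fitting against DMSO; cytotoxicity checked by SRB staining in parallel cultures.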

[11] = read-out: Monocyte Chemoattractant Protein-1 (MCP1), CCL2 (gene 6347); test: BSK_LPS_MCP1: BioMAP Diversity Plus: LPS Assay for Monocyte Chemoattractant Protein-1 (MCP1) Biomarker Activity (AID 2283081); details: primary human HUVEC with PBMC; actives raise or lower the signal;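 on AC50: secreted MCP-1 protein quantified by ELISA in culture supernatant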
How it was run: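 Human umbilical vein endothelial cells co-cultured with PBMC, LPS-stimulated; secreted MCP-1 measured by ELISA 24 h after compound addition. Bidirectional curve fitting against DMSO baseline; SRB total-protein staining in parallel cultures for cytotoxicity.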

[12] = BSK_LPS_PGE2: BioMAP Diversity Plus: LPS Assay for Prostaglandin E2 (PGE2) Biomarker Activity (AID 2283082); details: primary human HUVEC with PBMC; actives raise or lower the signal;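 on AC50: secreted prostaglandin E2 measured by ELISA in LPS-stimulated co-culture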
How it was run: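 HUVEC plus PBMC co-culture stimulated with LPS; secreted PGE2 quantified by ELISA 24 h after chemical dosing. Activity fitted bidirectionally against DMSO as negative control and baseline; parallel SRB total-protein staining served as cytotoxicity check.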

[13] = read-out: Macrophage colony-stimulating factor (MCSF), CSF1 (gene 1435); test: BSK_LPS_MCSF: BioMAP Diversity Plus: LPS Assay for Macrophage colony-stimulating factor (MCSF) Biomarker Activity (AID 2283083); details: primary human HUVEC with PBMC; actives raise or lower the signal
How it was run: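 HUVEC–PBMC co-culture, M-CSF measured by ELISA 24 h after chemical dosing. Fitted in both directions relative to DMSO as negative control; overt cytotoxicity assessed by SRB total-protein staining in parallel cultures.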

[14] = read-out: Tissue Factor, F3 (gene 2152); test: BSK_LPS_TissueFactor: BioMAP Diversity Plus: LPS Assay for Tissue Factor Biomarker Activity (AID 2283084); details: primary human HUVEC with PBMC; actives raise or lower the signal
How it was run: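 Human umbilical vein endothelial cells co-cultured with PBMC were dosed with compound. Cell-surface CD142 was measured by ELISA 24 h later. Activity was fitted bidirectionally against DMSO, with SRB total-protein staining in parallel cultures for cytotoxicity.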

[15] = read-out: Tumor necrosis factor (Homo sapiens) (UniProt P01375); test: BSK_LPS_TNFa: BioMAP Diversity Plus: LPS Assay for Tumour Necrosis Factor alpha (TNFa) Biomarker Activity (AID 2283085); details: primary human HUVEC with PBMC; actives raise or lower the signal;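 on AC50: TNFa protein level quantified by ELISA in the co-culture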
How it was run: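 Human umbilical vein endothelial cells co-cultured with PBMC were exposed to test chemical and TNFa measured by ELISA 24 h after dosing. Bidirectional curve fitting was done relative to DMSO as negative control and baseline.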

[16] = read-out: Vascular cell adhesion molecule 1 (VCAM1), VCAM1 (gene 7412); test: BSK_LPS_VCAM1: BioMAP Diversity Plus: LPS Assay for Vascular cell adhesion molecule 1 (VCAM1) Biomarker Activity (AID 2283086); details: primary human HUVEC with PBMC; actives raise or lower the signal
How it was run: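 Human umbilical vein endothelial cells co-cultured with peripheral blood mononuclear cells under LPS stimulation were exposed to test chemical for 24 h. VCAM-1 levels were then measured by ELISA, with bidirectional curve fitting relative to DMSO as negative control and baseline.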

CD38, CD38 (gene 952) = test: BSK_SAg_CD38: BioMAP Diversity Plus: SAg Assay for CD38 Biomarker Activity (AID 2283087); details: primary human HUVEC with PBMC; actives raise or lower the signal
How it was run: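 Fluorescence ELISA of cell-surface CD38 served as the read-out, with either increase or decrease fitted against DMSO controls. Cells were a human umbilical vein endothelium plus PBMC co-culture under SEB/TSST-1 stimulation, measured 24 h after dosing.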

CD40, CD40 (gene 958) [17] = test: BSK_SAg_CD40: BioMAP Diversity Plus: SAg Assay for CD40 Biomarker Activity (AID 2283088); details: primary human HUVEC with PBMC; actives raise or lower the signal
How it was run: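 HUVEC plus PBMC co-culture, superantigen-activated, with CD40 read by ELISA 24 h after dosing. Curves fitted in both directions against DMSO. Overt cytotoxicity checked by parallel SRB total-protein staining.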

CD69, CD69 (gene 969) = test: BSK_SAg_CD69: BioMAP Diversity Plus: SAg Assay for CD69 Biomarker Activity (AID 2283089); details: primary human HUVEC with PBMC; actives raise or lower the signal;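 on AC50: cell surface CD69 protein quantified by ELISA with fluorescence detection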
How it was run: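 ELISA, fluorescence read-out: CD69 on human umbilical vein endothelial cell + PBMC co-culture, 24 h post-dosing. Gain or loss of signal fitted bidirectionally against DMSO baseline.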

Measured: AC50

Tumor necrosis factor (Homo sapiens), sequence (P01375 whole entry, looked up): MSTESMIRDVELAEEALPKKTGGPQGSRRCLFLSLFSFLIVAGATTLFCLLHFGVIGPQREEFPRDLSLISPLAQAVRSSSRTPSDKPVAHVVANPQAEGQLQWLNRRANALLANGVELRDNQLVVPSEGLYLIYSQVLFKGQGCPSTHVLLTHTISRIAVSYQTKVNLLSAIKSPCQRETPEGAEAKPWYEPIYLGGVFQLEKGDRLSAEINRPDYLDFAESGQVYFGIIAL
E-selectin (Homo sapiens), sequence (P16581 whole entry, looked up): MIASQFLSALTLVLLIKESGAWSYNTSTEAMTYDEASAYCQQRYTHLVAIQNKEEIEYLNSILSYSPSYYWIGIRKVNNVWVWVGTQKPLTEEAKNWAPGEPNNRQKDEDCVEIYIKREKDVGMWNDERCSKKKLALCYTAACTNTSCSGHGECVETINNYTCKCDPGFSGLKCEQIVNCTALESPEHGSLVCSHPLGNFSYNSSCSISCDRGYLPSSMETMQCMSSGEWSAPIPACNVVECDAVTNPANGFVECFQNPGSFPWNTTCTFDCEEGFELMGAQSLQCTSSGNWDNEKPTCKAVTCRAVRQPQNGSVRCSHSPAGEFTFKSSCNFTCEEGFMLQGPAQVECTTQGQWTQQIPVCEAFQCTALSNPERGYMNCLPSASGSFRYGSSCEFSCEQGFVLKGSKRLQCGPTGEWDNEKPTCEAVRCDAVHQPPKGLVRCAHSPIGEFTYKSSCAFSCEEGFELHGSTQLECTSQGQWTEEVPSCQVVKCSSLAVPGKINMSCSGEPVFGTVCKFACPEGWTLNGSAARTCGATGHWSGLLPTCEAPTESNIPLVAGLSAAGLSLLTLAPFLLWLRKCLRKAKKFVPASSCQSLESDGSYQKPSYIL

C=CCc1cc(S(=O)(=O)c2ccc(O)c(CC=C)c2)ccc1O
inactive: [3]
active: [1] 30 µM | [2] 17.3 µM | [4] 24.4 µM | [5] 10.3 µM | [6] 30.4 µM | CD40, CD40 (gene 958) [7] 11.7 µM | [8] 29.2 µM | [9] 14.7 µM | [10] 30.6 µM | [11] 15.8 µM | [12] 32.3 µM | [13] 28.6 µM | [14] 32.7 µM | [15] 29.8 µM | [16] 30 µM | CD38, CD38 (gene 952) 14.5 µM | CD40, CD40 (gene 958) [17] 11.6 µM | CD69, CD69 (gene 969) 24.3 µM

CCCCCCCC1CCC(=O)O1 (configuration not stated)
inactive: all assays above

CCOC(N)=O
inactive: all assays above
